{
  "source": "PubChem BioAssay AID504890",
  "about": "(The Scripps Research Institute Molecular Screening Center, 2011)",
  "note": "Active and inactive are the calls of the source.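 How the source made its calls: active means EC50 at or below 10 µM; inactive means EC50 above 10 µM.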",
  "data": [
    {"assay": "polarization artefacts in absence of PKA proteins – biochemical, fluorescence polarization, 1536-well HTS, artefact control for PKA-R2B complex activator project, dose response (AID 504890)", "details": "Cy5-IP20 FP artifact counterscreen, no PKA-R2B complex", "values": [
      {"smiles": "Nc1nc2c(nc(Br)n2[C@@H]2O[C@@H]3COP(=O)(O)O[C@H]3[C@H]2O)c(=O)[nH]1", "EC50": "> 114 µM (inactive)"},
      {"smiles": "CCCC(=O)Nc1ncnc2c1ncn2[C@@H]1O[C@@H]2COP(=O)(O)O[C@H]2[C@H]1OC(=O)CCC", "EC50": "> 114 µM (inactive)"},
      {"smiles": "Nc1ncnc2c1nc(Sc1ccc(Cl)cc1)n2[C@@H]1O[C@@H]2COP(=O)(O)O[C@H]2[C@H]1O", "EC50": "> 114 µM (inactive)"},
      {"smiles": "CCCC(=O)Nc1ncnc2c1ncn2[C@@H]1O[C@@H]2OP(=O)(O)OC[C@H]2[C@H]1OC(=O)CCC", "EC50": "> 114 µM (inactive)"},
      {"smiles": "CCOP1(=O)OCC2OC(n3cnc4c(N)ncnc43)C(O)C2O1", "note": "(centres undefined)", "EC50": "> 114 µM (inactive)"},
      {"smiles": "Nc1ncnc2c1nc(Br)n2[C@@H]1O[C@@H]2COP(=O)(O)O[C@H]2[C@H]1O", "EC50": "> 114 µM (inactive)"},
      {"smiles": "O=C(O)c1sccc1SCc1ccc(Cl)cc1Cl", "EC50": "> 114 µM (inactive)"},
      {"smiles": "CN(C)c1ccc(N=Nc2ccc(S(=O)(=O)O)cc2)c2ccccc12", "EC50": "> 114 µM (inactive)"},
      {"smiles": "O=S(=O)(O)c1cccc2c(N=Nc3ccc(O)c4ncccc34)cccc12", "EC50": "> 114 µM (inactive)"}
    ]}
  ]
}
